Avidin fluor – compound fluoresces at 488/530 nm on avidin beads; compound fluorescence 488/530 nm, flow cytometry; stronger effect = higher value; fluorescence (KMESF) at 10 µM; 220,000 tested, 0.38% active; AID 1775; in the data active = fluorescence above about 47
GSH fluor – GSH bead compound fluorescence profile; GSH beads flow cytometry, compound fluorescence 488/530 nm; stronger effect = higher value; fluorescence (KMESF) at 10 µM; 190,000 tested, 0.25% active; AID 1776; in the data active = fluorescence above about 89;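 also: glutathione beads carrying GST-tagged Bcl family fusion proteins plus one bare bead set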
EP2 modulator – EP2 receptor (human) modulation | P43116 | EP2-expressing cells, cAMP HTRF FRET, PGE2 co-stimulation | induction, % at 25 µM | 260,000 tested, 0.83% active | AID 940;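 active = compounds whose cAMP rise, as percent of the full-agonist control response, exceeds 60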;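 also: rat C6 glioma line stably carrying human EP2 under a CMV promoter; the protocol text gives 20 µM as final concentration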
Target sequence (P43116 whole entry, looked up): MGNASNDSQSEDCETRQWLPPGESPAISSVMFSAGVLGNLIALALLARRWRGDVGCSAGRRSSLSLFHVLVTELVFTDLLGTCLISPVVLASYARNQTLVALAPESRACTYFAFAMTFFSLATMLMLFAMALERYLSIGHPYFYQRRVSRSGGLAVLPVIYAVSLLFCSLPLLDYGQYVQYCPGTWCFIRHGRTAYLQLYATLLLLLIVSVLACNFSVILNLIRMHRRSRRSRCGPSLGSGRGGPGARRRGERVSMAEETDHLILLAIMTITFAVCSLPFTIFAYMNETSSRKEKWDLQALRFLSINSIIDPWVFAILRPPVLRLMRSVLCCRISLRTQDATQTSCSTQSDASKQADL
EP2 antag – blocks the human prostaglandin E2 receptor EP2; C6 glioma cells expressing human EP2, cAMP TR-FRET; cells stimulated with saturating PGE2; inhibition, % at 25 µM; 260,000 tested, 0.52% active; AID 1422;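 active = percent inhibition above 40 after rounding to a whole number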;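 also: rat C6 glioma host cells with rolipram phosphodiesterase inhibitor present; the protocol text gives 20 µM as final concentration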
Efa HMGR inh – E. faecalis class II HMG-CoA reductase inhibition. inhibition, % at 10 µM. AID 1066. 190,000 tested, 0.41% active. purified E. faecalis HMGR, NADPH absorbance 340 nm kinetic;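 active = inhibition above a set limit, the median over all tested compounds plus 3 SD, cut at about 9.5% in these data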;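 also: enzyme runs in reverse so mevalonate oxidation gives rising NADPH absorbance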
EP2 confirm – human EP2 receptor cAMP induction, negative in counter-screens; shares compounds with EP2 modulator; C6 glioma EP2 cells, cAMP HTRF induction; plus low (about EC15) PGE2 agonist; calls only at 20 µM (by protocol); 1,300 tested, 47% active; AID 1080;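 active = cAMP induction above 50% in the main assay while under 30% in all four parallel counter assays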;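 also: rat C6 glioma cells stably expressing human EP2 receptor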
Each line names hits and unclear results; the compound was inactive in the other large screens (follow-up assays come after a bar, where shown); ! = not active in a repeat. An excerpt weighted towards active compounds, which were near 2.1% of everything screened.

CCCOC(=O)Cc1n[nH]c(=O)[nH]c1=O	none
O=C(NCCNCc1cccnc1)c1ccco1	none (no result: Avidin fluor, GSH fluor, Efa HMGR inh)
CN(C)c1nc(-c2ccccc2)c2cnn(Cc3ccccc3)c2n1	EP2 modulator 73 | EP2 confirm active
COc1ccc(C(=O)c2cnc3ccccc3c2-c2ccccc2)cc1	EP2 modulator 92 | EP2 confirm active
C=CCSc1nc2ccccc2c(=O)n1Cc1ccccc1	EP2 modulator 72 | EP2 confirm active
O=c1c2cn[nH]c2nc(SCc2ccccc2F)n1-c1ccc(Br)cc1	EP2 modulator 83 | EP2 confirm active
C=C(C)Cn1c(C)cc(C)c(S(=O)(=O)c2cccc(C)c2)c1=O	EP2 modulator 90 | EP2 confirm active
Cc1nc2c(-c3ccc(F)cc3)c(C)nn2c(C)c1CCC(=O)N1CCOCC1	none
CCOC(=O)C1CCCN(C(=O)COc2ccccc2O)C1 (stereo unspecified)	none
CC(C)CNC(=O)C(=O)NNC(=O)c1ccco1	none | EP2 confirm inactive
Cc1cnc(NC(=O)Cn2nnc3sc4c(c3c2=O)CCCC4)s1	none (no result: Avidin fluor, GSH fluor, Efa HMGR inh)
Cc1ccc(C(c2nnnn2C2CCCC2)N2CCCC2)cc1 (stereo unspecified)	none (no result: Avidin fluor, GSH fluor, Efa HMGR inh)
CC(=O)Oc1ccc2oc(C)c(C(=O)N3CCOCC3)c2c1	none
O=S(=O)(O)c1ccc2c(N=Nc3c(O)ccc4ccccc34)cccc2c1	EP2 modulator 75, EP2 antag 41 (no result: Avidin fluor, GSH fluor, Efa HMGR inh) | EP2 confirm inactive
CC(C)Sc1cc(N2CCOCC2)nc(-c2ccc(Cl)cc2)n1	EP2 modulator 82 | EP2 confirm inactive
Cc1csc(NC(=O)CSc2nnc(Cc3ccccc3)n2C)n1	none (no result: Avidin fluor, GSH fluor, Efa HMGR inh)
CCN(CC)C(=O)Cn1cc(C(C)=O)c2ccccc21	none (no result: Avidin fluor, GSH fluor, Efa HMGR inh)
CCC(C)N(C)C(=O)c1cc2ccccc2c(-c2ccccc2Cl)n1 (stereo unspecified)	EP2 modulator 70! | EP2 confirm inactive
Clc1cc2c(nn1)Nc1ccccc1S2	none (no result: GSH fluor, Efa HMGR inh)
CCc1cc2c3c(c(=O)oc2cc1OC)CCCC3	none
Cc1ccccc1C(=N)c1ccccc1Cc1cccc2ccccc12	EP2 modulator 72 (no result: Avidin fluor, GSH fluor, Efa HMGR inh) | EP2 confirm active
c1ccc(C2=Nc3ccccc3NC(c3ccccc3)C2)cc1 (stereo unspecified)	EP2 modulator 65 | EP2 confirm active
O=C(Cc1ccc(Br)cc1)Nc1ccccc1Sc1ccccc1	EP2 modulator 68 | EP2 confirm active
O=C(CN1C(=O)COc2ccccc21)Nc1cccc(C(F)(F)F)c1	none (no result: Avidin fluor, GSH fluor, Efa HMGR inh)
COc1ccccc1/C=C/C(=O)OCC(=O)Nc1ccccc1Sc1ccccc1	EP2 modulator 71, Efa HMGR inh 11 | EP2 confirm active
CC1=C[N+](=O)c2ccccc2[N+]1=O	EP2 modulator 107 (no result: Avidin fluor, GSH fluor, Efa HMGR inh) | EP2 confirm inactive
Cn1c(N2CCC(C(=O)NCCCO)CC2)nc2ccccc21	none (no result: Avidin fluor, GSH fluor, EP2 antag, Efa HMGR inh)
CC1CCc2c(sc3ncn4c(SCC(=O)Nc5ccc(F)cc5)nnc4c23)C1 (stereo unspecified)	none (no result: Avidin fluor, GSH fluor, Efa HMGR inh)
O=C(Nc1cc(C(F)(F)F)ccc1-n1cncn1)c1ccc(-c2ccccc2)cc1	EP2 modulator 66 | EP2 confirm active
COc1ccccc1NC(=O)COC(=O)/C=C/c1ccccc1[N+](=O)[O-]	none
Cc1c(C(=O)Nc2cccc3cccnc23)oc2ccccc12	EP2 modulator 65 | EP2 confirm active
O=C(Cc1ccc(F)cc1)Nc1ccccc1Sc1ccccc1	EP2 modulator 83 | EP2 confirm active
CCOC(=O)Cc1csc(NC(NC(=O)CC)(C(F)(F)F)C(F)(F)F)n1	EP2 modulator 65 | EP2 confirm inactive
O=C(CN1CCN(c2ncccn2)CC1)NCc1ccccc1	none
O=C(CSc1ccccn1)c1ccc(F)cc1	none
CC12CCCC(O)(C1)C1CC(C)(C)C1CC2 (stereo unspecified)	none (no result: Avidin fluor, GSH fluor, Efa HMGR inh) | EP2 confirm inactive
Cc1ccc(Nc2c3c(nc4ncnn24)CC(C)CC3)cc1 (stereo unspecified)	none
O=C(Nc1cccc2cccnc12)c1ccc(Br)o1	EP2 modulator 69 | EP2 confirm inactive
Cc1cc(C)cc(C(=N)c2ccccc2Cc2cccc3ccccc23)c1	none (no result: Avidin fluor, GSH fluor, Efa HMGR inh) | EP2 confirm inactive
CCOC(=O)c1c(NC(=O)CN2CCOCC2)sc(C(=O)NC)c1C	none
O=S(=O)(O)c1cc(S(=O)(=O)O)c2c(N=Nc3cccc4ccccc34)c(O)ccc2c1	none (no result: Avidin fluor, GSH fluor, Efa HMGR inh)
O=c1c2ccccc2nc(/C=C/c2ccccc2)n1CCc1ccccc1	EP2 modulator 80 | EP2 confirm active
CN(/N=C\c1ccc(O)c(O)c1)c1nc(-c2ccccc2)cc(-c2ccccc2)n1	EP2 modulator 67 | EP2 confirm inactive
Cc1cccc(/C=C/c2nc3ccccc3c(=O)n2Cc2ccccc2)c1	EP2 modulator 69 | EP2 confirm active
Brc1cccc(-c2nnc(SCc3ccon3)n2-c2ccccc2)c1	none | EP2 confirm inactive
COc1ccc(C(=O)Nc2sc(C(=O)N3CCCC3)c(C)c2C#N)cc1OC	none (no result: Avidin fluor, GSH fluor, Efa HMGR inh)
OCCCNc1nc(-c2ccc(Br)cc2)nnc1-c1ccc(Cl)cc1	EP2 modulator 95 | EP2 confirm active
Cc1nc2c(-c3ccccc3)c(C)nn2c(C)c1CCC(=O)N1CCOCC1	EP2 modulator 78 | EP2 confirm inactive
O=C(c1ccc2c(c1)OCO2)N1CCC(Cn2nc(-c3ccccc3)ccc2=O)CC1	none (no result: Avidin fluor, GSH fluor, EP2 antag, Efa HMGR inh)
CCC(C)NC(=O)c1cc(-c2ccc(Cl)cc2Cl)on1 (stereo unspecified)	none (no result: Avidin fluor, GSH fluor, Efa HMGR inh)
C=CCSc1nc2ccsc2c(=O)n1-c1ccccc1	EP2 modulator 68 | EP2 confirm inactive
COc1ccc(C2CC(c3cccs3)=NN2C(=O)c2ccc(Br)o2)cc1 (stereo unspecified)	none | EP2 confirm inactive
CCCC(=O)Nc1sc(C(=O)Nc2ccc(Cl)cc2)c(C)c1C(=O)OC	none (no result: Avidin fluor, GSH fluor, Efa HMGR inh)
c1cnc(NCc2cccs2)nc1	none (no result: Avidin fluor, GSH fluor, Efa HMGR inh)
Cc1ccc(C(=O)c2cnc3ccccc3c2-c2ccccc2)cc1	EP2 modulator 92 | EP2 confirm active
CNc1ncc(C(=O)c2ccc(-c3ccccc3)cc2)s1	none (no result: GSH fluor, Efa HMGR inh)
COc1cccc(CC(=O)N2CCC[C@@H]2Cn2nc(-c3cccs3)ccc2=O)c1	none (no result: Avidin fluor, GSH fluor, Efa HMGR inh)
COc1ccc(Oc2nc3ccccc3nc2C(F)(F)F)cc1	none
Cc1cc2cc3c(cc2nc1SCC(=O)NCc1ccc2c(c1)OCO2)OCCO3	none (no result: Avidin fluor, GSH fluor, Efa HMGR inh)
CN(C)c1ccc(/C=C2\C(=O)Nc3ccccc32)cc1	none (no result: Avidin fluor, GSH fluor, Efa HMGR inh)
COc1cccc(C(=O)CSc2nnc3c(C)cc4cc(C)c(C)cc4n23)c1	none (no result: Avidin fluor, GSH fluor, Efa HMGR inh)
CN(C)c1ncc(S(=O)(=O)c2ccc(Cl)cc2)c(-c2ccccc2)n1	EP2 modulator 80 | EP2 confirm active
Cc1ccc(C(O)CN2CCC3(CC2)CC(O)c2cc(F)ccc2O3)cc1C (stereo unspecified)	none (no result: Avidin fluor, GSH fluor, Efa HMGR inh)
CC1(C)Cc2c(C#N)c(N)sc(=S)c2CO1	none
